{"source": "PubChem BioAssay AID488839", "about": "(Broad Institute, 2010)", "note": "About 35 (0.01%) of roughly 330,000 compounds were called active.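 How the source made its calls: active means highest replicate inhibition of at least 50% and at least 75% of replicates reaching 50%; inconclusive means only one of the two criteria met; inactive means both criteria failed.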 These entries were drawn from the full list."}
{"target": "Cyclin-dependent kinase 5 (Homo sapiens) + Cyclin-dependent kinase 5 activator 1 (Homo sapiens) (UniProt Q00535+Q15078)", "sequence (Q00535 whole entry, looked up)": "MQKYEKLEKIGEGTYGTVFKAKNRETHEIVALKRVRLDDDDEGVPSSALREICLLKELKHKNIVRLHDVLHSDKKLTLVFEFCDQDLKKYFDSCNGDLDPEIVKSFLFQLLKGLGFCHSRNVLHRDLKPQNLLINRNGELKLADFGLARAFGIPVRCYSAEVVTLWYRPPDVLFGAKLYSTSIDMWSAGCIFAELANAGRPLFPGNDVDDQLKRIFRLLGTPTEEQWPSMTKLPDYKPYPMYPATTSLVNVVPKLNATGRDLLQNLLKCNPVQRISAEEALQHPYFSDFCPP", "sequence (Q15078 whole entry, looked up)": "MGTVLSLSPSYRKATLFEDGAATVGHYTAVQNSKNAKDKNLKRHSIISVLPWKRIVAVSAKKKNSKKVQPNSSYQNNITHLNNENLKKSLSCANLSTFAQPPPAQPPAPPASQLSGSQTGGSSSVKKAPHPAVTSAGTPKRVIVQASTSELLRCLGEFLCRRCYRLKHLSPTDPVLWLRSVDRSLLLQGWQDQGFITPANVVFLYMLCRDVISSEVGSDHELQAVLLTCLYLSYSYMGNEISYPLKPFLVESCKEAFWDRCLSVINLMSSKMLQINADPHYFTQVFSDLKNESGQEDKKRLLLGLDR", "test": "CDK5/p35 phosphotransfer blockade – biochemical, single concentration, primary screen (AID 488839);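 further: plate controls were DMSO neutral control for no effect and GW8510 at 10 µM for full effect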", "details": "Recombinant CDK5/p35, ADP-Glo luminescence, 60 min; at 10 µM; hits give high values"}
{"compound": "CC(C)[C@@H](C(=O)O)N(Cc1cccc(CN([C@H](C(=O)O)C(C)C)S(C)(=O)=O)c1)S(C)(=O)=O", "inhibition": "-2.67% (inactive)"}
{"compound": "Cc1cc(-c2csc(N)n2)c(C)n1-c1ccccc1", "inhibition": "0.604% (inactive)"}
{"compound": "CCCN1C2=C(C(=O)CCC2)C(c2ccc(O)c(Br)c2)C2=C1CCCC2=O", "inhibition": "2.42% (inactive)"}
{"compound": "CC(Oc1cccc(Cl)c1)C(=O)Nc1ccc(S(=O)(=O)Nc2ncccn2)cc1", "note": "(centres undefined)", "inhibition": "-1.05% (inactive)"}
{"compound": "COc1cc(OC)cc(-c2c(C#Cc3ccsc3)c3cc(-c4ccc(OC)cc4F)ccc3n2C)c1", "inhibition": "2.95% (inactive)"}
{"compound": "O=C1COc2ccc(S(=O)(=O)NCCc3ccc(Cl)cc3)cc2N1", "inhibition": "-4.51% (inactive)"}
{"compound": "Cc1cccc(N2O[C@H]3C=CC2CCCC3)n1", "inhibition": "-0.772% (inactive)"}
{"compound": "NS(=O)(=O)c1ccc(CCNC(=O)NC2CCCCC2)cc1", "inhibition": "-0.391% (inactive)"}
{"compound": "COc1cc(OC)c(C2=NOC(C(=O)Nc3c(C)n(C)n(-c4ccccc4)c3=O)C2)cc1Cl", "note": "(centres undefined)", "inhibition": "-0.625% (inactive)"}
{"compound": "CCCCc1ccc(S(N)(=O)=O)cc1", "inhibition": "0.729% (inactive)"}
{"compound": "COc1ccc2c(c1)C=CC1(O2)N(CCO)c2ccccc2C1(C)C", "note": "(centres undefined)", "inhibition": "1.4% (inactive)"}
{"compound": "CC(/C=C/C1(O)C(C)CC(=O)CC1(C)C)OC1OC(CO)C(O)C(O)C1O", "note": "(centres undefined)", "inhibition": "-0.525% (inactive)"}
{"compound": "Cc1ccc(C(=O)N/C(=C/c2ccco2)C(=O)NCCc2c[nH]c3ccccc23)cc1C", "inhibition": "2.98% (inactive)"}
{"compound": "CCOc1ccc(C(=O)NCC(=O)N2CCN(c3ccc(C(F)(F)F)cn3)CC2)cc1", "inhibition": "-6.9% (inactive)"}
{"compound": "COc1ccccc1OCCNC(=O)C(CCSC)NC(=O)COc1ccccc1", "note": "(centres undefined)", "inhibition": "1.86% (inactive)"}
{"compound": "O=C(C1CCCO1)N(Cc1ccccc1)c1ccccc1", "note": "(centres undefined)", "inhibition": "-1.15% (inactive)"}
{"compound": "O=C(Nc1ccn(CCCNCc2ccc3[nH]ccc3c2)c(=O)n1)OCc1ccccc1", "inhibition": "1.87% (inactive)"}
{"compound": "O=C(CNC(=O)c1ccc2ccccc2c1)Nc1ncccc1O", "inhibition": "-1.57% (inactive)"}
{"compound": "COc1cc(C2/C(=C(\\O)c3ccc4c(c3)CC(C)O4)C(=O)C(=O)N2c2nnc(C)s2)cc(OC)c1OC", "note": "(centres undefined)", "inhibition": "-1.78% (inactive)"}
{"compound": "COc1cc(S(=O)(=O)N2CCOCC2)ccc1NC(=O)COc1ccc(N(C)S(=O)(=O)c2ccc(C)cc2)cc1", "inhibition": "-0.554% (inactive)"}
{"compound": "O=S(=O)(NCc1ccccc1Cl)c1cnc[nH]1", "inhibition": "0.727% (inactive)"}
{"compound": "O=C(OCC(=O)N1CCN(C(=O)c2ccco2)CC1)c1c(Cl)cccc1Cl", "inhibition": "0.768% (inactive)"}
{"compound": "O=c1c2ccccc2ncn1CCc1ccncc1", "inhibition": "1.49% (inactive)"}
{"compound": "CCOc1ccc(S(=O)(=O)N/N=C(\\C)c2ccc(Cl)c(Cl)c2Cl)cc1", "inhibition": "1.98% (inactive)"}
